According to PubChem BioAssay (NCATS):
Records with an inconclusive call do not appear. Entries that show only a call come without a potency. Activity calls are given as the source filed them. Calls come from the whole dose curve; as a rule, active = well fitted inhibition curve with a large enough effect; inconclusive = small, poorly fitted or top-dose-only effect; inactive = flat fitted curve, though single readings scatter.

Assays:
Assay in all cases: qHTS profiling for inhibitors of Plasmodium falciparum proliferation (AID 504749); note: nearly all actives have a fitted effect of over 60% in size
Conditions in all cases: P. falciparum in erythrocytes, SYBR Green DNA, 72 h; series mostly up to 28.7 µM
[1] = system: CP266
In short: (§1)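 P. falciparum-infected erythrocytes (0.3% parasitemia, 2.5% hematocrit final) were exposed to compounds for 72 h at 37 C in 5% CO2, then lysed with SYBR Green buffer overnight at room temperature; parasite DNA fluorescence was normalized to artemisinin and DMSO controls.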

[2] = system: CP268
In short: as §1

[3] = system: CP269
In short: as §1

[4] = system: CP286
In short: as §1

[5] = system: CP291
In short: as §1

[6] = system: CP297
In short: as §1

[7] = system: CP305
In short: as §1

[8] = system: CP315
In short: as §1

[9] = system: CP325
In short: as §1

[10] = system: CP329
In short: as §1
Potency is the fitted concentration of half-maximal effect.

| SMILES | Potency [1] | Potency [2] | Potency [3] | Potency [4] | Potency [5] | Potency [6] | Potency [7] | Potency [8] | Potency [9] | Potency [10] |
| --- | --- | --- | --- | --- | --- | --- | --- | --- | --- | --- |
| CN1c2ccccc2C(NCCCCCCC(=O)O)c2ccc(Cl)cc2S1(=O)=O (stereo unspecified) | inactive | inactive | inactive | inactive | inactive | inactive | inactive | inactive | inactive | inactive |
| [O]=[Cd] | inactive | inactive | inactive | inactive | inactive | inactive | inactive | inactive | inactive | inactive |
| O=C(OCCN1CCCCC1)C(O)(c1ccccc1)c1ccccc1 | inactive | inactive | inactive | inactive | inactive | inactive | inactive | inactive | inactive | inactive |
| CCCCCl | inactive | inactive | inactive | inactive | inactive | inactive | inactive | inactive | inactive | inactive |
| COC([CH2][Hg])CNC(=O)c1ccccc1OCC(=O)O (stereo unspecified) | inactive | inactive | inactive | inactive | inactive | inactive | inactive | inactive | inactive | inactive |
| N#CC1(N2CCCCC2)CCCCC1 | inactive | inactive | inactive | inactive | inactive | inactive | inactive | inactive | inactive | inactive |
| ClCC1CO1 (stereo unspecified) | inactive | inactive | inactive | inactive | inactive | inactive | inactive | inactive | inactive | inactive |
| COc1ccc(OC)c(C(O)C(C)N)c1 (stereo unspecified) | inactive | inactive | inactive | inactive | inactive | inactive | inactive | inactive | inactive | inactive |
| S=C(S)N1CCNCC1 | inactive | inactive | inactive | inactive | inactive | inactive | inactive | inactive | inactive | inactive |
| CCCC(C)C1(CC)C(=O)NC(=O)NC1=O (stereo unspecified) | inactive | inactive | inactive | inactive | inactive | inactive | inactive | inactive | inactive | inactive |
| O=C(O)C(Cl)(Cl)Cl | inactive | inactive | inactive | inactive | inactive | inactive | inactive | inactive | inactive | inactive |
| Clc1ccccc1Cl | inactive | inactive | inactive | inactive | inactive | inactive | inactive | inactive | inactive | inactive |
| Cn1sc(Cl)cc1=O | inactive | inactive | inactive | inactive | inactive | inactive | inactive | inactive | inactive | inactive |
| O=Cc1ccco1 | inactive | inactive | inactive | inactive | inactive | inactive | inactive | inactive | inactive | inactive |
| N#CN | inactive | inactive | inactive | inactive | inactive | inactive | inactive | inactive | inactive | inactive |
| CC(Cc1ccccc1)NC=O (stereo unspecified) | inactive | inactive | inactive | inactive | inactive | inactive | inactive | inactive | inactive | inactive |
| O=C/C=C/c1ccccc1 | inactive | inactive | inactive | inactive | inactive | inactive | inactive | inactive | inactive | inactive |
| Oc1cc(Cl)c(Cl)cc1Cl | inactive | inactive | inactive | inactive | inactive | inactive | inactive | inactive | inactive | inactive |
| CCC(=O)O[C@@](Cc1ccccc1)(c1ccccc1)[C@@H](C)CN(C)C | inactive | inactive | inactive | inactive | inactive | inactive | inactive | inactive | inactive | inactive |
| Clc1ccc(Cl)cc1 | inactive | inactive | inactive | inactive | inactive | inactive | inactive | inactive | inactive | inactive |
| C[CH2][Hg][S]c1ccccc1C(=O)O | 4.26 µM (active) | 3.79 µM (active) | 1.69 µM (active) | 1.41 µM (active) | 3.79 µM (active) | 1.69 µM (active) | 3.79 µM (active) | 4.26 µM (active) | 1.69 µM (active) | 1.69 µM (active) |
| CCCCCCCCOC(=O)c1ccccc1C(=O)OCCCCCCCC | inactive | inactive | inactive | inactive | inactive | inactive | inactive | inactive | inactive | inactive |
| FC(F)OC(F)(F)C(F)Cl (stereo unspecified) | inactive | inactive | inactive | inactive | inactive | inactive | inactive | inactive | inactive | inactive |
| O=c1[nH]cc(N(CCCl)CCCl)c(=O)[nH]1 | inactive | inactive | inactive | inactive | inactive | inactive | inactive | inactive | – | inactive |

| SMILES | Potency [1] | Potency [2] | Potency [3] | Potency [4] | Potency [5] | Potency [6] | Potency [7] | Potency [8] | Potency [9] | Potency [10] |
| --- | --- | --- | --- | --- | --- | --- | --- | --- | --- | --- |
| c1csc(C2(N3CCCCC3)CCCCC2)c1 | inactive | inactive | inactive | inactive | inactive | inactive | inactive | inactive | inactive | inactive |
| O=C1CCCCC1CN1CCCCC1 (stereo unspecified) | inactive | inactive | inactive | inactive | inactive | inactive | inactive | inactive | inactive | inactive |
| CN1C2CCC1CC(OC(c1ccccc1)c1ccc(Cl)cc1)C2 (stereo unspecified) | 13.5 µM (active) | 9.53 µM (active) | 9.53 µM (active) | 5.01 µM (active) | 12 µM (active) | 8.49 µM (active) | 12 µM (active) | – | 9.53 µM (active) | 13.5 µM (active) |
| CC(=O)O[C@H]1CC[C@H]2[C@@H]3CCC4=CC(=O)CCC4=C3C=C[C@]12C | inactive | inactive | inactive | inactive | inactive | inactive | inactive | inactive | inactive | inactive |
| CC(=O)OC1CN2CCC1CC2 (stereo unspecified) | inactive | inactive | inactive | inactive | inactive | inactive | inactive | inactive | inactive | inactive |
| CC(C)CCON=O | inactive | inactive | inactive | inactive | inactive | inactive | inactive | inactive | inactive | inactive |
| CC1CCC(C(C)C)C(OC(=O)c2ccccc2N)C1 (stereo unspecified) | inactive | inactive | inactive | inactive | inactive | inactive | inactive | inactive | inactive | inactive |
| c1ccc2sc(SNC3CCCCC3)nc2c1 | inactive | inactive | inactive | inactive | inactive | inactive | inactive | inactive | inactive | inactive |
| CCCCNCC(O)c1ccc(O)cc1 (stereo unspecified) | inactive | inactive | inactive | inactive | inactive | inactive | inactive | inactive | inactive | inactive |
| O=C1CCO1 | inactive | inactive | inactive | inactive | inactive | inactive | inactive | inactive | inactive | inactive |
| CN1[C@@H]2CC[C@H]1CC(OC1c3ccccc3CCc3ccccc31)C2 (stereo partly specified) | inactive | inactive | inactive | – | inactive | – | inactive | inactive | inactive | inactive |
| CCOP(=O)(OCC)O/C(=C/Cl)c1ccc(Cl)cc1Cl | inactive | inactive | inactive | inactive | – | inactive | inactive | inactive | inactive | inactive |
| O=C1CN=C(c2ccccc2)c2cc(Cl)ccc2N1CC1CC1 | inactive | inactive | inactive | – | inactive | inactive | inactive | inactive | inactive | inactive |
| Cc1sc2ccccc2c1CC1=NCCN1 | inactive | inactive | inactive | – | inactive | – | inactive | inactive | inactive | inactive |
| N#CC(C#N)=Cc1cc(O)c(O)c(O)c1 | 16.9 µM (active) | – | 10.7 µM (active) | 10 µM (active) | – | 15.1 µM (active) | – | – | – | – |
| CC12NC(Cc3ccccc31)c1ccccc12 (stereo unspecified) | inactive | inactive | – | – | – | 6.01 µM (active) | inactive | inactive | inactive | – |
| COCC(C)N(C(=O)CCl)c1c(C)csc1C (stereo unspecified) | inactive | inactive | inactive | inactive | inactive | – | inactive | inactive | inactive | inactive |
| O=C(CCl)c1ccc(Oc2ccc(C(=O)CCl)cc2)cc1 | – | inactive | inactive | inactive | inactive | inactive | inactive | inactive | inactive | inactive |
| O=c1c2ccccc2[se]n1-c1ccccc1 | inactive | inactive | inactive | – | inactive | inactive | inactive | inactive | inactive | inactive |
| O=C(NCNC(=O)NC1C(=O)NC(=O)N1CO)NC1C(=O)NC(=O)N1CO (stereo unspecified) | inactive | – | inactive | inactive | inactive | inactive | inactive | inactive | inactive | inactive |
| F/C(COc1ccc2c(c1)[nH]c1ccccc12)=C1/CN2CCC1CC2 | – | – | – | 7.08 µM (active) | – | – | – | – | inactive | – |
| CCCCCCCCCC(=O)O[C@H]1CC[C@H]2[C@@H]3CCC4=CC(=O)CC[C@]4(C)[C@H]3CC[C@]12C | inactive | inactive | inactive | – | inactive | inactive | inactive | inactive | inactive | inactive |
| CNC(=O)Oc1ccccc1C(=O)Nc1ccccc1 | inactive | inactive | inactive | inactive | inactive | – | inactive | – | inactive | inactive |
| C=CCN(C1=NCCN1)c1c(Cl)cccc1Cl | inactive | inactive | inactive | inactive | – | inactive | inactive | inactive | inactive | inactive |
